Each structure is given as a SMILES string. “And” between values parts separate entries of the source, which are not always exact repeats. Identical values can stand only once. Compounds without any hit were thinned out: in the full panel of roughly 83,000, 20% have a hit.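 Compound tested at a single concentration for 48 hours in 96-well plates; a percent growth value below 10 was scored as active.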 A number with no mark means an inactive call. The source made the active and inactive calls.

The first assay deals with SNB-75 CNS. The assay can be described thus: NCI-60 one-dose screen, 48 h (100 = growth as untreated, 0 = no growth, -100 = all killed). The following applies: 10 µM unless noted.
Consider `COc1ccc(-c2cc(-c3ccc(N4CCOCC4)cc3)n3c(n2)nc2ccccc23)cc1OC`, for which the growth was 83.3%.

Regarding `CCOC(=O)c1c(NC(=O)c2cccc(C(F)(F)F)c2)sc2c1CCC(=O)C2`, the growth is 31.6%.

Consider `CN1CCN(c2ccc(Nc3nc(NCCCNS(=O)(=O)c4ccc(Cl)cc4)c4sccc4n3)cc2)CC1`, for which the growth is 19.8%.

For `CCOC(=O)C(=O)Nc1ccc2c(ccn2C(=O)c2cccc(F)c2)c1`, the growth was 74.3%.

Take `CCOc1cccc(/C(N)=N/C(N)=N/c2nc3ccccc3s2)c1`: the growth is 87.9%.

Regarding `CN1CCN(c2ccc(Nc3nc(NCCCNS(=O)(=O)c4ccc(C(F)(F)F)cc4)c4sccc4n3)cc2)CC1`, the growth is -79.5% (active).

Turning to `Cc1ccc2c(n1)C(=O)C(Cl)=C(Nc1cccc(C(F)(F)F)c1)C2=O`, the growth was 109%.

The next assay has as its system SNB-19 CNS. Described as above. The conditions noted are these: 10 µM unless noted.
As for `Cc1cc(Br)ccc1-n1cc(C#N)c(N)c1C(=O)c1ccc(Br)cc1`, the growth is 96.3%.

Turning to `CCCCCCN1C=C/C(=C\C(=O)n2ccc3ccccc32)c2ccccc21`, the growth was 56.7%.

Turning to `Cc1ccc(CSC2=C(Cl)CN(c3ccc(Cl)cc3)C2=O)cc1`, the growth is 93.5%.

As for `Clc1ccc(CSc2nnc(-c3ccc(Cl)cc3)n2-c2ccccc2)cc1`, the growth is 62%.

On to `NS(=O)(=O)c1ccc(CCn2c(-c3ccc(C(=O)O)cc3)nc(-c3ccccc3)c2-c2ccccc2)cc1`, for which the growth was 102%.

In the case of `CC(=C(c1ccc(OCCCN(C)C)cc1)c1ccc(OCCCN(C)C)cc1)c1ccc(Cl)cc1`, the growth was 92.9%.

Turning to `CC[C@]12CC(C(=O)OC)=C3Nc4ccccc4[C@@]34CCN(C14)[C@@H]1c3cc4c(cc3O[C@@H]1[C@H]2O)NC1=C(C(=O)OC)C[C@@]2(CC)C3N(CC[C@@]143)C[C@H]1O[C@H]12` (some centres not stated), the growth is 14.2%.

In the case of `Cc1ccc(-c2csc(N/N=C/c3cccs3)n2)cc1`, the growth is 101%.

On to `CN1CCC[C@]2(C)[C@H]3CC[C@@H]4[C@@H]5[C@H]6OC[C@@]5(CCC6(C)C)CC[C@@]4(C)[C@]3(C)CC[C@H]2C1(C)C`, for which the growth is 84.8%.

With `O=S(=O)(Oc1ccc(-c2cn3ccoc3n2)cc1)c1cccc(C(F)(F)F)c1`, the growth was 95.2%.

Turning to `CC(Nc1c(C#N)cnc2ccc(-c3cncc(-c4n[nH]c(=O)o4)c3)cc12)c1ccccc1` (configuration not stated), the growth was 11.1%.

With `C#CCN(C)CCCOc1ccc(NC(=O)CCCCCCCCC(=O)NO)cc1Cl`, the growth was 77.3%.

Turning to `CCCc1cc2cc(-n3nc(CC)c4c3CC(C)(C)CC4=O)cc(NC3CCC(O)CC3)c2c(=O)[nH]1` (configuration not stated), the growth is 30.6%.

As to `O=C(CN1CCN(c2cc(=O)[nH]c3ccc(F)cc23)CC1)N(c1ccccc1)c1ccccc1`, the growth was 93.4%.

In the case of `CN1CCN(c2ccc(Nc3nc(NCCCNS(=O)(=O)c4cccc(F)c4)c4sccc4n3)cc2)CC1`, the growth was 48.7%.

Regarding `COc1ccc(C(=NNS(=O)(=O)c2ccc(C)cc2)c2ccccc2)cc1OC`, the growth is 94.6%.

`COc1ccc(/C=N/NC(=O)c2c(N)nn(C)c2Nc2ccccc2)cc1Oc1ccccc1`: the growth is 88.4%.

Turning to `C#C[C@]1(O)CC[C@H]2[C@@H]3CC=C4c5sc(NCc6ccccc6)nc5CC[C@]4(C)[C@H]3CC[C@@]21C`, the growth was 66.2%.

On to `Cc1cc(NS(=O)(=O)c2ccc(NC(=O)CSc3nc4ccccc4c(=O)n3-c3ccccc3)cc2)no1`, for which the growth was 94.2%.

Consider `CC(C)NC(=O)c1cc(-c2ccc(NC(=O)Nc3ccc(F)c(C(F)(F)F)c3)cc2)nc2cccnc12`, for which the growth was 93.6%.

Consider `CCOC(=O)c1cccnc1Nc1ccc(NC(=O)Nc2ccc(Cl)c(C(F)(F)F)c2)cc1`, for which the growth was 49.3%.

With `O=C(CSc1nc2ccccc2c(=O)n1-c1ccc(S(=O)(=O)Nc2ccc(Cl)nn2)cc1)Nc1ccc(S(=O)(=O)Nc2ccc(Cl)nn2)cc1`, the growth was 101%.

As to `COc1cc(-c2nc(-c3ccccc3)[nH]c2-c2ccnc(NCCCNS(=O)(=O)c3ccc(C(F)(F)F)cc3)n2)ccc1Cl`, the growth was 57.1% and 54.1%.

Consider `Cc1csc(/N=C(N)/N=C(\N)c2cccc(C#N)c2)n1`, for which the growth is 72.3%.

For `CC[C@]12C=CCN3CC[C@]4(C(=C(C(=O)OC)C1)Nc1cc5c(cc14)[C@@H]1[C@H](O5)[C@@H](O)[C@@]4(CC)CC(C(=O)OC)=C5Nc6cc(O)ccc6[C@@]56CCN1C46)C32` (some centres not stated), the growth was 23.4%.

Turning to `COc1ccc(OC)c(CCn2cncc2-c2c[nH]c3ccc(Cl)cc23)c1`, the growth is 60.4%.

On to `Cc1ccc(-c2cc3nc(C(Cl)Cl)nc(-c4ccc(S(=O)(=O)N(C)C)cc4)n3n2)cc1`, for which the growth was 89.4%.

Take `CC1=C(C)C(=O)C(Nc2cccc(C(=O)OC(C)(C)C)c2)=C(Cl)C1=O`: the growth was 91.5%.

On to `COC(=O)c1ccc(NC2=C(Cl)C(=O)C(C)=C(C)C2=O)cc1`, for which the growth was 53.5%.

On to `Cc1nc(/N=C(N)/N=C(\N)c2cccc(Br)c2)sc1C`, for which the growth was 42.9%.

With `COC(=O)c1cccc(NC2=C(Cl)C(=O)c3nc(C)ccc3C2=O)c1`, the growth is 92.2%.

On to `CN(C)c1ccc(/C=N/Nc2nc(N/N=C/c3ccc(N(C)C)cc3)nc(N3CCCCC3)n2)cc1`, for which the growth was 86%.

As to `OCC(Nc1ncnc2ccc(-c3cnc4cnccn34)cc12)c1ccccc1` (configuration not stated), the growth was 70.6%.

In the case of `COc1ccc(-c2cc(-c3ccc(N4CCOCC4)cc3)n3c(n2)nc2ccccc23)cc1OC`, the growth was 85.1%.

For `CCOC(=O)c1c(NC(=O)c2cccc(C(F)(F)F)c2)sc2c1CCC(=O)C2`, the growth was 21.4%.

As for `CN1CCN(c2ccc(Nc3nc(NCCCNS(=O)(=O)c4ccc(Cl)cc4)c4sccc4n3)cc2)CC1`, the growth was 39.5%.

`CCOC(=O)C(=O)Nc1ccc2c(ccn2C(=O)c2cccc(F)c2)c1`: the growth is 91.6%.

Take `CCOc1cccc(/C(N)=N/C(N)=N/c2nc3ccccc3s2)c1`: the growth is 87.8%.

Regarding `CN1CCN(c2ccc(Nc3nc(NCCCNS(=O)(=O)c4ccc(C(F)(F)F)cc4)c4sccc4n3)cc2)CC1`, the growth is 17.5%.

`Cc1ccc2c(n1)C(=O)C(Cl)=C(Nc1cccc(C(F)(F)F)c1)C2=O`: the growth was 101%.

(Values after PubChem BioAssay (NCI).)
